PDI turbidity – inhibitors of human PDI, primary screen, biochemical, turbidity, single point, plate reader | Protein disulfide-isomerase (Homo sapiens), P07237 | PDI insulin aggregation turbidity, A650, 90 min | inhibition, % at 10 µM | actives 0.052% (n = 350,000);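 active = mean inhibition across replicates of 30% or more, whatever share of single replicates reach that level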
ARNT-TACC3 inh – disruptors of ARNT/TACC3 protein interaction, primary screen, biochemical, AlphaScreen, single concentration | inhibition, % at 9.99 µM | Transforming acidic coiled-coil-containing protein 3 (Homo sapiens), Q9Y6A5 | AlphaScreen His-ARNT PAS-B/GST-TACC3 binding, luminescence; TACC3 fragment carries E629A point mutation | actives 0.66% (n = 390,000);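 active = mean inhibition of replicates at least 50% and at least half of replicates each reaching 50%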;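 note: 0% = complete ARNT plus TACC3 wells and 100% = ARNT alone without TACC3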
CendR NRP1 mod – modulators of CendR peptide binding to NRP-1, primary screen, biochemical, fluorescence polarization, uHTS; FAM-RPARPAR peptide binding to NRP-1; inhibition, % at 25 µM; Neuropilin-1 (Homo sapiens), O14786; actives 0.85% (n = 360,000);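 active = inhibition or corrected inhibition above about 18%, plus a signal ratio from 0.5 to 1.5, limit read from the data, passing the limit was not always enough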
ALR inh – inhibitors of human ALR sulfhydryl oxidase, primary screen, biochemical, H2O2 detection, HRP-luminol luminescence, single point | FAD-linked sulfhydryl oxidase ALR (Homo sapiens), P55789 | purified ALR, DTT oxidation | inhibition, % (no concentration beside the values) | actives 3.8% (n = 290,000) | AID 485317, 2010;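 active = mean replicate inhibition above about 79%, with every replicate also reaching it, limit read from the data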
PglD inh – C. jejuni PglD acetyltransferase inhibitors, primary screen, biochemical, DTNB colorimetric, single point; purified PglD enzyme, DTNB colorimetric CoA detection; actives 0.098% (n = 360,000); inhibition, % at 12.5 µM; UDP-N-acetylbacillosamine N-acetyltransferase PglD (Campylobacter jejuni); in the data active = inhibition above about 16%, passing the limit was not always enough
ERp5 inh – inhibitors of ERp5-driven insulin aggregation, primary screen, biochemical, turbidity, absorbance 650 nm, single point; Protein disulfide-isomerase A6 (Homo sapiens), Q15084; 90 min; inhibition, % at 9.99 µM; actives 0.05% (n = 350,000);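 active = mean replicate inhibition above about 25%, with every replicate also reaching it, limit read from the data, passing the limit was not always enough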
Target sequence (Q15084 whole entry, looked up): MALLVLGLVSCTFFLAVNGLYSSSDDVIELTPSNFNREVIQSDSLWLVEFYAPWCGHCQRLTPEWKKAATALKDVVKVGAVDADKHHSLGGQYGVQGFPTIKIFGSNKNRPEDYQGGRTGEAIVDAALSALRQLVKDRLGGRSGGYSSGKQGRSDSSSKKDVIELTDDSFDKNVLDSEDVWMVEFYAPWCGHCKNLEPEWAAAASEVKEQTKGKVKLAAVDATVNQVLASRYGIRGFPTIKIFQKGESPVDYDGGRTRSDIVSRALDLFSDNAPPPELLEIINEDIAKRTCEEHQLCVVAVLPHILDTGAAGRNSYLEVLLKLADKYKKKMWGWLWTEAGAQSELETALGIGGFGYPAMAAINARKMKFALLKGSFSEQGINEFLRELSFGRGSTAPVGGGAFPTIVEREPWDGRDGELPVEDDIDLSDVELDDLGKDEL
* = called active by the depositor. Many of the other results were omitted from the sample, so hits are more common in it than they were.

For O=C(NNc1ncnc2c1cnn2-c1ccc(F)cc1)c1ccco1 the results were PDI turbidity -4.1, ARNT-TACC3 inh 3.0, CendR NRP1 mod 29.3*, ALR inh 5.6, PglD inh 4.2 and ERp5 inh 2.1.
For C/C(=N\O)C(=O)Nc1ccccc1 the results were PDI turbidity -3.4, ARNT-TACC3 inh -5.4, CendR NRP1 mod 4.1, ALR inh -11.0 and ERp5 inh -2.1.
For CCN(C[C@H]1[C@H](c2ccccc2)[C@@H](CO)N1S(C)(=O)=O)C(=O)C1CCC1 the results were ARNT-TACC3 inh -2.4 and PglD inh 2.9.
`CCOc1ccc2nc(SCC(=O)Nc3cccc(S(=O)(=O)NC4=NCCCCC4)c3)[nH]c2c1` gave PDI turbidity 2.9, ARNT-TACC3 inh -1.1, CendR NRP1 mod 1.9, ALR inh 91.7*, PglD inh -5.9 and ERp5 inh 0.1.
O=C1CC(N2CCN(c3ccc(O)cc3)CC2)C(=O)N1Cc1cccs1 (centres undefined) was read as PDI turbidity 12.9, ARNT-TACC3 inh 1.0, CendR NRP1 mod 6.1, ALR inh 99.2* and PglD inh 2.2.
Cc1nc(Cl)cc(N/N=C/c2ccc(O)cc2O)n1 was read as PDI turbidity 1.6, ARNT-TACC3 inh 27.0*, CendR NRP1 mod -5.6, ALR inh 57.0, PglD inh 4.4 and ERp5 inh 3.6.
Screening O=S(=O)(c1cccc2cccnc12)N1CCN(c2ccc(F)cc2)CC1 returned PDI turbidity -1.0, ARNT-TACC3 inh 0.7, CendR NRP1 mod 6.4 and ERp5 inh -9.0.
Cc1ccc(NC2CCCN(C(=O)c3snnc3C)C2)cc1C (centres undefined) was read as PDI turbidity 5.8, ARNT-TACC3 inh -2.0, CendR NRP1 mod 10.7, ALR inh 99.0*, PglD inh -3.9 and ERp5 inh 8.2.
Cc1[nH]c2ccccc2c1SCCN was read as ARNT-TACC3 inh 2.3, CendR NRP1 mod -6.8, ALR inh 9.8, PglD inh 1.0 and ERp5 inh -0.8.
Screening CC(=O)NC[C@H]1[C@@H](c2ccc(C3=CCCC3)cc2)[C@@H](CO)N1C(=O)C1CC1 returned ERp5 inh 0.3.
For C[C@@H]1CN([C@@H](C)CO)C(=O)c2cccc(NC(=O)Nc3cccc4ccccc34)c2O[C@H]1CN(C)C(=O)Nc1cccc2ccccc12 the results were ARNT-TACC3 inh 0.9, PglD inh -2.3 and ERp5 inh 16.4.
COc1cc(C(=O)Nc2ccc(S(=O)(=O)Nc3cc(C)nc(C)n3)cc2)cc(OC)c1OC was read as PDI turbidity 6.2, ARNT-TACC3 inh 0.9, CendR NRP1 mod 11.3, ALR inh 32.1, PglD inh 8.4 and ERp5 inh -10.6.
`COc1ccc(-c2[nH]c(-c3ccc(C)cc3)nc2SCC(=O)Nc2nccs2)cc1` gave PDI turbidity -6.6, ARNT-TACC3 inh 0.0, CendR NRP1 mod -0.6, ALR inh 94.1* and ERp5 inh 4.8.
For COc1ccc(/C=N/N2CCOCC2)cc1O the results were PDI turbidity -8.5, ARNT-TACC3 inh -2.2, CendR NRP1 mod -3.7 and ALR inh 97.6*.
For COc1ccc(-c2cc(C(F)(F)F)nc(SCC(=O)NCCN3CCOCC3)n2)cc1OC the results were PDI turbidity -3.9, ARNT-TACC3 inh -10.1, CendR NRP1 mod 31.1*, ALR inh 5.7, PglD inh -4.6 and ERp5 inh 6.3.
Screening OCc1ccnc2c(O)cccc12 returned PDI turbidity -3.7, ARNT-TACC3 inh 66.0*, CendR NRP1 mod -3.6, ALR inh -19.9 and PglD inh 0.5.
Screening Cc1cnc(NC(=O)CSc2nc3ccccc3s2)s1 returned PDI turbidity -12.2, ARNT-TACC3 inh -0.6, CendR NRP1 mod -6.5 and PglD inh 5.4.

Assay outcomes: PubChem BioAssay, several laboratories
